FXIIa inh: human FXIIa protease inhibitors, primary screen, biochemical, single well | purified human FXIIa, AMC substrate fluorescence, 2 h | inhibition, % at 10 µM | 33,000 compounds, 0.2% hits; in the data active means inhibition above about 30%;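 further: 0% = enzyme with vehicle only and 100% = no enzyme blank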
Target sequence (P00748 20-372 limits assumed): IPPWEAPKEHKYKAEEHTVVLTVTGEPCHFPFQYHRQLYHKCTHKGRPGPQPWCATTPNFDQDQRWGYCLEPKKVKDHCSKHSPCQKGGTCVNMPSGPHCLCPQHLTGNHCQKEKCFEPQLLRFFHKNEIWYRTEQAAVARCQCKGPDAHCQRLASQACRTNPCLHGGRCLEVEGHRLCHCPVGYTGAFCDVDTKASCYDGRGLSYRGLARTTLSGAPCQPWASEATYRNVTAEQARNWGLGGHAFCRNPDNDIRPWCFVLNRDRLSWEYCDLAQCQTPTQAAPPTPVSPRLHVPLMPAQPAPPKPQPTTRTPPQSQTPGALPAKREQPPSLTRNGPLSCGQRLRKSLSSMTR
Target sequence (P00748 373-615 limits assumed): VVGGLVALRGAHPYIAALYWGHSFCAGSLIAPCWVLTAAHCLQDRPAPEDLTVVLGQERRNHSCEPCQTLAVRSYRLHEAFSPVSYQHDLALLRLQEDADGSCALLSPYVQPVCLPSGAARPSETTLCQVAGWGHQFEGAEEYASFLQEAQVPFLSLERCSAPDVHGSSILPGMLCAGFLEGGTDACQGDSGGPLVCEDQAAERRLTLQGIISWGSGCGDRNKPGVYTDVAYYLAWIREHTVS
FXIa inh: human FXIa protease inhibitors, primary screen, biochemical, single compound per well; purified human FXIa, fluorogenic AMC substrate cleavage; inhibition, % at 10 µM; 33,000 compounds, 0.3% hits; AID 687, 2007;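 active means inhibition above 40% in the primary screen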;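 further: 0% = enzyme without compound and 100% = blank wells lacking enzyme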
* = called active by the depositor. The sample as a whole holds a higher share of hits than the screen did.

SMILES	FXIIa inh	FXIa inh
CCOc1cc(S(=O)(=O)N(Cc2ccccc2)Cc2ccccc2)c(OCC)cc1-n1cnnn1	2	45*
COc1ccc2c(c1)CCc1c(C(=O)Nc3c(C)nn(Cc4ccccc4)c3C)noc1-2	-9	29
O=C(c1ccccc1)N1CCCC(c2nc3c(nnn3Cc3ccccc3)c(=O)[nH]2)C1 (centres undefined)	37*	-2
CCN(CC)S(=O)(=O)c1ccc(N2CCN(S(=O)(=O)c3ccc4c(c3)OCCO4)CC2)nc1	-1	-1
CCCCc1c(O)nc(SCC(=O)NC(C)(C)C)n(-c2ccccc2C)c1=O	3	-2
CCOC(=O)c1ccc(CC2S/C(=C(\C#N)C(C)=O)NC2=O)cc1 (centres undefined)	13	3
O=S(=O)(/C=C/c1ccccc1)N1CCN(c2cccc(Cl)c2)CC1	8	-3
Cc1ccc(NC(=O)C2(S(=O)(=O)c3ccc(C)cc3)CC2)cc1	30*	0
CCOc1ccccc1OC(=O)c1ccco1	5	4
Cc1cc(C)c2c(N)c(S(=O)(=O)Cc3ccccc3)sc2n1	5	8
CCc1ccccc1NC(=O)Cn1nc(C(F)(F)F)c2c1CCC2	1	-3
O=C(CCCN1C(=O)c2ccccc2C1=O)NCC1CCCO1 (centres undefined)	-11	44*
CC1CCc2c(C(=O)Oc3cccc(-n4cnnn4)c3)csc2C1 (centres undefined)	9	0
CCNC(=O)N1CCOCC1	-8	-1
Cc1cc(NC(=O)c2cccc(F)c2)ncc1NC(=O)c1ccco1	5	-2
CC1CCCCN1c1nnc(NC(=O)c2cc(-c3ccc(Br)cc3)on2)s1 (centres undefined)	3	1
COC(=O)c1sc(NC(=O)CC(C)C)c(C(=O)OC)c1C	6	43*
COC(=O)c1ccc(C(=O)OC)c(NC(=O)CSc2cccc[n+]2[O-])c1	6	-10
O=C(NC1CCCCC1)NC1CC2CCC(C1)N2Cc1nnnn1Cc1ccc2c(c1)OCO2 (centres undefined)	4	7
CC(C)C1Oc2ccccc2N(CC(=O)N(Cc2ccncc2)Cc2ccco2)C1=O (centres undefined)	2	2
N=C(N)N1CCc2ccccc2C1	8	1
CCC(CO)NCc1ccc(OC2CCCC2)cc1 (centres undefined)	-17	66*
CCOC(=O)c1[nH]c2ccc(Cl)cc2c1-c1ccccc1	-15	30
COc1cccc(C(=O)N(Cc2ccccc2)Cc2cc3cc4c(cc3[nH]c2=O)OCCO4)c1	4	47*
FC(F)(F)c1cnc(Oc2ccccc2-c2nnco2)c(Cl)c1	7	-4
SMILES	FXIIa inh	FXIa inh
CC(C)(NC(=O)N1CCOCC1)c1cccc(C(C)(C)NC(=O)N2CCOCC2)c1	2	2
COc1ccc(-c2nc(N)n(C(C)=O)n2)cc1	27	-2
COc1ccc(C(=O)N(Cc2ccccc2)Cc2cc3cc4c(cc3[nH]c2=O)OCCO4)cc1	2	-10
O=C(Oc1ccc(OC(=O)N2CCOCC2)cc1)c1ccccc1	1	6
Cc1ccc(-c2n[nH]c(=O)c3ccccc23)cc1S(=O)(=O)N(C)CCO	-13	18
Cc1ccc(S(=O)(=O)NC2(C(=O)O)CCCCC2)cc1	16	-3
CC1(C)Oc2ccc(NC(=O)c3ccco3)cc2O1	7	4
Cc1ccc(-c2n[nH]c(=O)c3ccccc23)cc1S(=O)(=O)NCCO	38*	-6
CN(C)CCNCc1ccc(OC2CCCC2)cc1	5	0
CCOC(=O)N=S(=O)(Oc1ccc([N+](=O)[O-])cc1)c1ccccc1 (centres undefined)	6	44*
COc1ccc(S(=O)(=O)N2CCC(C(=O)N3CCc4ccccc4C3)CC2)cc1Cl	7	61*
CC(C)CNC(=O)c1ccc(COc2ccc(Cl)cc2Cl)o1	5	2
CCC1CC2CC(NC(C)=O)C1C2 (centres undefined)	4	47*
O=C(CC1Sc2ncnn2C1=O)Nc1ccccc1 (centres undefined)	9	4
O=S(=O)(NCC1CCCO1)c1ccc(S(=O)(=O)N(Cc2ccccc2F)C2CCCCC2)cc1 (centres undefined)	9	1
CCc1c(O)nc(SCC(=O)NC(C)(C)C)n(-c2ccccc2)c1=O	1	43*
CC(c1ccccc1)n1cc(C(=O)NCc2ccccn2)nn1 (centres undefined)	8	4
Clc1ccccc1C(c1nnnn1Cc1ccco1)N1CCN(Cc2ccco2)CC1 (centres undefined)	4	-2
O=C(NCc1ccc2c(c1)OCO2)C1CCCN(S(=O)(=O)c2cccc3nonc23)C1 (centres undefined)	3	8
O=C(Nc1ccc(Cl)c(Cl)c1)N(CCCN1CCOCC1)Cc1cccs1	1	2
COc1cccc(-c2cc(C(=O)NCCCn3ccnc3)no2)c1	8	-9
COC(=O)CSc1nnc(C)n1-c1ccc(C)cc1	9	-6
Cc1ccc2c(c1)c(CC(=O)Nc1ccc(F)cc1)c(C(=O)O)n2C	-2	-1
CCOC(=O)c1[nH]c2ccc(OC)cc2c1NC(=O)CN1CCc2ccccc2C1	0	-6
CCOC(=O)COc1ccc(S(=O)(=O)Nc2ccc(C)cc2)cc1	11	2
SMILES	FXIIa inh	FXIa inh
CCOc1ccc(OCCN2C(=O)NC(Cc3c[nH]c4ccccc34)C2=O)cc1 (centres undefined)	4	6
COn1c(SCc2ccc(C)cc2C)nc2ccccc2c1=O	6	8
O=C(Oc1ccc(Cl)c2cccnc12)c1ccco1	37*	7
Cc1cc(NC(=O)C(C)C)ncc1NC(=O)Cc1ccccc1	38*	1
Cc1ccc(-c2cc(-c3ccccc3)c3c(N)c(S(C)(=O)=O)sc3n2)cc1	51*	-5
Cc1cc(C)cc(NC(=O)NC2CCN(CC(=O)Nc3c(C)cc(C)cc3C)CC2)c1	6	-4
COc1ccc2c(c1)c1ccccc1n2C	5	1
CC(=O)N[C@H]1C[C@@H]1c1ccccc1	6	3
CC1CCCC(NC(=O)CSc2nnnn2C)C1C (centres undefined)	6	-2
C=CC[N+](C)(C)C/C(Cl)=C(\Cl)c1ccccc1	4	0
CCOC(=O)C1=C(C)NC2=C(C(=O)CC(C)(C)C2)C1c1coc2ccccc2c1=O (centres undefined)	5	7
O=C(c1ccc(F)cc1)C1CCN(C(=O)NC2CCCCC2)CC1	-12	25
CCCCNC(=O)CSc1nnc(Cc2ccccc2)n1CC	7	4
N#Cc1cc2c(nc1SCC(=O)Nc1sc3c(c1C#N)CCC3)CCC2	2	42*
COc1ccc(OC)c(C2=NOC(C(=O)NCc3ccco3)C2)c1 (centres undefined)	2	32
CC1=CC(=NOC(=O)c2cccc([N+](=O)[O-])c2)C=C(C)C1=O	51*	8
COC(=O)c1[nH]c2ccc(Br)cc2c1NC(=O)CN1CCCc2ccccc21	3	45*
CCOc1ccc(-n2cc(C(=O)Nc3cccc(C)n3)c3cc(OC)c(OC)cc3c2=O)cc1	3	6
CCCCC(CCC(=O)Nc1nccs1)C(=O)O (centres undefined)	5	-10
COc1ccccc1C1(CC(=O)N2CCCCC2)CCOC(C(C)C)C1 (centres undefined)	3	-3
FC(F)(F)c1cnc(Oc2ccc(-c3nnco3)cc2)c(Cl)c1	31*	-1
CCN(CC)CCn1c2ccccc2c2cnc(N)c(C#N)c21	1	-1
